According to PubChem BioAssay (EPA / NIEHS):
Where “and” joins values, the source holds several entries; their conditions need not be identical. Equal entries are not always repeated. The source holds several records for some structures; these can differ, active in one and inactive in another. Calls of active or inactive are those of the source. Rule for the calls: active = hit-call score of the fitted dose curve at least 0.9, where 1 is the maximum; inactive = score below 0.9.

What was measured:
Conditions in all cases: primary human HUVEC with PBMC; actives raise or lower the signal
[1] = read-out: Monocyte Chemoattractant Protein-1 (MCP1), CCL2 (gene 6347); experiment: BSK_LPS_MCP1: BioMAP Diversity Plus: LPS Assay for Monocyte Chemoattractant Protein-1 (MCP1) Biomarker Activity (AID 2283081);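 for AC50: co-culture stimulated with LPS; secreted MCP-1 protein quantified by ELISA in culture supernatant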
Outline: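 Values derive from bidirectional fitting against DMSO of ELISA-measured MCP-1 in a human primary endothelial and mononuclear cell co-culture, 24 h after chemical addition under LPS activation.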

[2] = BSK_LPS_PGE2: BioMAP Diversity Plus: LPS Assay for Prostaglandin E2 (PGE2) Biomarker Activity (AID 2283082);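 for AC50: secreted prostaglandin E2 measured by ELISA in LPS-stimulated co-culture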
Outline: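 Primary human endothelial cells and blood mononuclear cells, co-cultured with LPS, receive test chemical; PGE2 ELISA follows at 24 h, with SRB-stained parallel cultures flagging cytotoxicity.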

[3] = read-out: Macrophage colony-stimulating factor (MCSF), CSF1 (gene 1435); experiment: BSK_LPS_MCSF: BioMAP Diversity Plus: LPS Assay for Macrophage colony-stimulating factor (MCSF) Biomarker Activity (AID 2283083)
Outline: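 Bidirectional fit versus DMSO of ELISA-measured M-CSF in co-cultured human umbilical vein endothelial cells and PBMC, sampled 24 h after dosing.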

[4] = read-out: Tissue Factor, F3 (gene 2152); experiment: BSK_LPS_TissueFactor: BioMAP Diversity Plus: LPS Assay for Tissue Factor Biomarker Activity (AID 2283084)
Outline: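 Read-out: CD142 ELISA, 24 h. System: LPS-driven human endothelial/PBMC co-culture. Analysis: up- or down-signal fitted against DMSO.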

[5] = read-out: Tumor necrosis factor (Homo sapiens) (UniProt P01375); experiment: BSK_LPS_TNFa: BioMAP Diversity Plus: LPS Assay for Tumour Necrosis Factor alpha (TNFa) Biomarker Activity (AID 2283085);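 for AC50: TNFa protein level quantified by ELISA in the co-culture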
Outline: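 ELISA-based TNFa endpoint in a human endothelial–PBMC co-culture sampled 24 h post-exposure. Curves were fitted in both directions using DMSO as baseline of activity.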

[6] = read-out: Vascular cell adhesion molecule 1 (VCAM1), VCAM1 (gene 7412); experiment: BSK_LPS_VCAM1: BioMAP Diversity Plus: LPS Assay for Vascular cell adhesion molecule 1 (VCAM1) Biomarker Activity (AID 2283086)
Outline: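 Measured by ELISA: VCAM-1 in LPS-activated HUVEC/PBMC co-cultures 24 h after treatment. Values reflect bidirectional fitting with DMSO as baseline.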

CD38, CD38 (gene 952) = experiment: BSK_SAg_CD38: BioMAP Diversity Plus: SAg Assay for CD38 Biomarker Activity (AID 2283087)
Outline: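 Measures CD38 on a human endothelial/PBMC co-culture driven by SEB and TSST-1, 24 h after compound exposure, using ELISA with fluorescence detection; DMSO defines baseline for bidirectional curve fitting.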

CD40, CD40 (gene 958) = experiment: BSK_SAg_CD40: BioMAP Diversity Plus: SAg Assay for CD40 Biomarker Activity (AID 2283088)
Outline: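 Endpoint derived by fitting increases or decreases versus DMSO controls. CD40 is detected by fluorescence ELISA in a human vascular co-culture of endothelium and PBMC at 24 h.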

[7] = read-out: Monocyte Chemoattractant Protein-1 (MCP1), CCL2 (gene 6347); experiment: BSK_SAg_MCP1: BioMAP Diversity Plus: SAg Assay for Monocyte Chemoattractant Protein-1 (MCP1) Biomarker Activity (AID 2283090)
Outline: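 Values derive from bidirectional fitting of ELISA-measured MCP1 against DMSO controls. Readings were taken 24 h after dosing human vascular endothelial cells co-cultured with peripheral blood mononuclear cells under superantigen stimulation.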

CD69, CD69 (gene 969) = experiment: BSK_SAg_CD69: BioMAP Diversity Plus: SAg Assay for CD69 Biomarker Activity (AID 2283089);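 for AC50: cell surface CD69 protein quantified by ELISA with fluorescence detection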
Outline: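 Endothelial/PBMC co-culture; chemical added; 24 h incubation; CD69 ELISA with fluorescence detection; bidirectional fit vs DMSO.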

Tumor necrosis factor (Homo sapiens), sequence (P01375 whole entry, looked up): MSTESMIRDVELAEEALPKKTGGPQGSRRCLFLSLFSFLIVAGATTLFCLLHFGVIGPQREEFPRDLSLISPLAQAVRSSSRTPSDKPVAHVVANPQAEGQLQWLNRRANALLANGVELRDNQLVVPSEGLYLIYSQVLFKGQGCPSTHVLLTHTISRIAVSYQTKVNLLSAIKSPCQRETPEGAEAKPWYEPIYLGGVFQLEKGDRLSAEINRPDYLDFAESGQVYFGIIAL

SMILES | outcome [1] | outcome [2] | outcome [3] | outcome [4] | outcome [5] | outcome [6] | outcome (CD38, CD38 (gene 952)) | outcome (CD40, CD40 (gene 958)) | outcome [7] | AC50 [1] | AC50 [2] | AC50 [6] | AC50 (CD38, CD38 (gene 952)) | AC50 [4] | AC50 (CD69, CD69 (gene 969)) | AC50 [7] | outcome (CD69, CD69 (gene 969)) | AC50 [3] | AC50 [5]
Brc1nc2ccccc2s1 | inactive | inactive | inactive | inactive | inactive | inactive | inactive | inactive | inactive |  |  |  |  |  |  |  |  |  | 
NS(=O)(=O)C(F)(F)C(F)(F)C(F)(F)C(F)(F)C(F)(F)C(F)(F)F | inactive |  | inactive | inactive | inactive |  | inactive |  | inactive | 30 µM (active) | 10.7 µM (active) and 13.8 µM (active) | 5.95 µM (active) and 46.8 µM (active) | 43.9 µM (active) |  |  |  |  |  | 
C=CC(=O)OCCC(F)(F)C(F)(F)C(F)(F)C(F)(F)F | inactive | inactive | inactive | inactive | inactive |  |  |  |  |  |  | 32.7 µM (active) and 15.7 µM (active) | 47.8 µM (active) and 30 µM (active) | 30 µM (active) | 28 µM (active) and 30.9 µM (active) | 19.4 µM (active) and 14.4 µM (active) |  |  | 
O=C(c1ccccc1)c1ccc(O)cc1O | inactive |  | inactive | inactive | inactive | inactive |  | inactive | inactive |  | 726 nM (active) |  | 20 µM (active) |  |  |  |  |  | 
NCC(F)(F)C(F)(F)C(F)(F)C(F)(F)C(F)(F)C(F)(F)F | inactive | inactive | inactive | inactive | inactive | inactive | inactive |  | inactive | 19.9 µM (active) |  |  |  |  |  |  | inactive |  | 
O=C(O)C(F)(F)OC(F)(F)C(F)(F)OC(F)(F)C(F)(F)OC(F)(F)F | inactive | inactive | inactive | inactive | inactive | inactive | inactive | inactive | inactive |  |  |  |  |  |  |  |  |  | 
CO[Si](C)(CCC(F)(F)C(F)(F)C(F)(F)C(F)(F)C(F)(F)C(F)(F)F)OC | inactive | inactive | inactive | inactive | inactive | inactive | inactive | inactive | inactive |  |  |  |  |  |  |  |  |  | 
FC(F)(F)C(F)(F)C(F)(F)C(F)(F)C(F)(F)C(F)(F)C(F)(F)CCI | inactive | inactive | inactive | inactive | inactive | inactive | inactive | inactive | inactive |  |  |  |  |  |  |  |  |  | 
FC(F)(F)C(F)(F)C(F)(F)C(F)(F)C(F)(F)C(F)(F)CC[Si](Cl)(Cl)Cl | inactive | inactive | inactive | inactive | inactive | inactive | inactive |  | inactive | 0.219 µM (active) |  |  |  |  |  |  | inactive |  | 
NCC(F)(F)C(F)(F)C(F)(F)C(F)(F)C(F)(F)C(F)(F)C(F)(F)C(F)(F)F | inactive | inactive | inactive | inactive | inactive | inactive | inactive | inactive | inactive |  |  |  |  |  |  |  |  |  | 
O=C(O)C(F)(F)C(F)(F)C(F)(F)OC(F)(F)F | inactive | inactive | inactive | inactive | inactive | inactive | inactive | inactive | inactive |  |  |  |  |  |  |  | inactive |  | 
O=C(Cl)C(F)(F)C(F)(F)C(F)(F)C(F)(F)C(F)(F)C(F)(F)F | inactive | inactive | inactive | inactive | inactive | inactive | inactive | inactive | inactive |  |  |  |  |  |  |  |  |  | 
O=C(F)C1(F)C(F)(F)C(F)(F)C(F)(F)C(F)(F)C1(F)F | inactive | inactive | inactive | inactive | inactive | inactive | inactive | inactive | inactive |  |  |  |  |  |  |  |  |  | 
O=S(=O)(O)CCC(F)(F)C(F)(F)C(F)(F)C(F)(F)C(F)(F)C(F)(F)C(F)(F)C(F)(F)F | inactive |  | inactive | inactive | inactive | inactive | inactive | inactive | inactive |  | 30 µM (active) and 40.9 µM (active) | 5.95 µM (active) | 15.6 µM (active) |  |  |  |  | 51.4 µM (active) | 47.1 µM (active)
O=C(O)C(F)(F)C(F)(F)C(F)(F)C(=O)O | inactive | inactive | inactive | inactive | inactive | inactive | inactive | inactive | inactive |  |  |  |  |  |  |  | inactive |  | 
OCC(F)(F)C(F)(F)C(F)(F)C(F)(F)C(F)(F)C(F)(F)C(F)(F)C(F)(F)CO | inactive | inactive | inactive | inactive | inactive | inactive | inactive | inactive | inactive |  |  |  |  |  |  |  |  |  | 0.399 µM (active)
